Here are results for 36 compounds from paper PMC6792352, “Limited Chemical Structural Diversity Found to Modulate Thyroid Hormone Receptor in the Tox21 Chemical Library” (Environmental Health Perspectives, 2019).

Structures can show the parent of a compound that is named as a salt. Some results are limits rather than exact numbers.

For this test, the system named is thyroid hormone receptor (endogenous TRα and TRβ). On the set-up: species or system GH3-TRE-Luc (rat pituitary); GH3-TRE-Luc luciferase reporter, antagonist mode against 1 nM T3, loss of signal, qHTS. Particulars: read-out: Average AC50 (uM) GH3-TRE-Antag, antagonist mode, 1 nM T3, no GH3 cytotoxicity hit.
Turning to `CN(CCOc1ccc(CC2SC(=O)NC2=O)cc1)c1ccccn1` (stereo not drawn) [Rosiglitazone maleate], the AC50 stood at 75.1 µM.

Consider `C=CCCCCCCCCC(=O)O` [10-Undecenoic acid], for which the AC50 was determined as 43.6 µM.

Take `N#Cc1cc(Br)c(O)c(Br)c1` [Bromoxynil]: the AC50 turned out to be 69.3 µM.

With `C=CCCCCCCCCC=O` [Undec-10-enal], the AC50 is 75.3 µM.

As for `O=C(c1ccc(F)cc1)C1CCN(CCn2c(=S)[nH]c3ccccc3c2=O)CC1` [Altanserin hydrochloride], the AC50 came to 46.6 µM.

In the case of `CCC[C@@]1(CCc2ccccc2)CC(O)=C([C@H](CC)c2cccc(NS(=O)(=O)c3ccc(C(F)(F)F)cn3)c2)C(=O)O1` [Tipranavir], the AC50 worked out at 36.8 µM.

With `CCCc1nc2c(C)cc(-c3nc4ccccc4n3C)cc2n1Cc1ccc(-c2ccccc2C(=O)O)cc1` [Telmisartan], the AC50 was 31.6 µM.

For `CCCCCCCCCCCCCCCC(=O)OC[C@H](O)[C@H]1OC(=O)C(O)=C1O` [Ascorbyl palmitate], the AC50 was over 50 µM.

Regarding `CC(=O)c1c(C)cc(C(C)(C)C)cc1C` [4'-tert-Butyl-2',6'-dimethylacetophenone], the AC50 was determined as 48.7 µM.

On to `COc1ccc2[nH]c([S+]([O-])Cc3ncc(C)c(OC)c3C)nc2c1` (stereo not drawn) [Omeprazole], for which the AC50 is over 50 µM.

On to `CCCCCc1ccco1` [2-Pentylfuran], for which the AC50 amounted to 61.2 µM.

With `Cc1ccccc1CO[C@@H]1C[C@@]2(C(C)C)CC[C@]1(C)O2` (racemic) [Cinmethylin], the AC50 came out at 38.4 µM.

Take `C[C@@H]1C[C@H]2[C@@H]3CCC4=CC(=O)C=C[C@]4(C)[C@@]3(Cl)[C@@H](O)C[C@]2(C)[C@@]1(OC(=O)c1ccco1)C(=O)CCl` [Mometasone furoate]: the AC50 came to 16.9 µM.

Regarding `O=C(Nc1ccc(Cl)c(Cl)c1)C1CC1` [Cypromid], the AC50 came out at 45.8 µM.

On to `COC(=O)NC(=S)Nc1ccccc1NC(=S)NC(=O)OC` [Thiophanate-methyl], for which the AC50 stood at 78.1 µM.

`CCCCCCOc1ccc(N)cc1` [4-Hexyloxyaniline]: the AC50 is 59.8 µM.

As for `CCOc1ccc(Cc2nccc3cc(OCC)c(OCC)cc23)cc1OCC` [Ethaverine hydrochloride], the AC50 is 8.58 µM.

As for `O=S1(=O)c2cccc3cccc(c23)N1CCCN1CCN(c2ccc(F)cc2)CC1` [Fananserin], the AC50 is over 50 µM.

Regarding `COc1cc(NC(=O)CC(C)=O)c(OC)cc1Cl` [4'-Chloro-2',5'-dimethoxyacetoacetanilide], the AC50 was over 90 µM.

Consider `O=C1/C(=C/c2cccs2)CCC/C1=C\c1cccs1` [Tenylidone], for which the AC50 stood at 46.5 µM.

For `CC(CN1CC(=O)NC(=O)C1)N1CC(=O)NC(=O)C1` (stereo not drawn) [ICRF-159], the AC50 was 33.9 µM.

For the compound `Nc1cc(Cl)c(N)c(Cl)c1` [2,6-Dichloro-1,4-benzenediamine], the AC50 is 78 µM.

On to `CCCCCC[C@@H](O)C/C=C\CCCCCCCC(=O)O` [Potassium ricinoleate], for which the AC50 is 31.8 µM.

Regarding `O=C(c1ccccc1)c1cc(Cl)ccc1O` [(5-Chloro-2-hydroxyphenyl)phenylmethanone], the AC50 stood at 84.3 µM.

Regarding `COC(=O)N[C@H](C(=O)N[C@@H](Cc1ccccc1)[C@@H](O)CN(Cc1ccc(-c2ccccn2)cc1)NC(=O)[C@@H](NC(=O)OC)C(C)(C)C)C(C)(C)C` [Atazanavir], the AC50 stood at 19.5 µM.

For `COc1ccccc1NC(=O)c1cc2ccccc2cc1O` [3-Hydroxy-2-naphthoic o-anisidide], the AC50 is 10.4 µM.

Regarding `O=C(O)c1cccc(-c2noc(-c3ccccc3F)n2)c1` [Ataluren], the concentration at half-maximal activity (AC50) is 10.8 µM.

`CCOc1cc(N)c(Cl)cc1C(=O)NCC1CN(Cc2ccc(F)cc2)CCO1` (stereo not drawn) [Mosapride citrate]: the concentration at half-maximal activity (AC50) amounted to 43.4 µM.

With `O=C(O)c1cccc(C[C@@H]2COc3ccc(OCc4nc5cc(F)ccc5s4)cc3[C@@H]2O)c1` [CP-085958], the AC50 was 53.1 µM.

Consider `OC[C@H]1O[C@@H](n2cnc3c(=S)nc[nH]c32)[C@H](O)[C@@H]1O` [Thioinosine], for which the concentration at half-maximal activity (AC50) is 21.8 µM.

Regarding `Cc1c(Cl)cccc1Nc1ccccc1C(=O)O` [Tolfenamic acid], the half-maximal activity concentration (AC50) was found to be 12.5 µM.

On to `CCCN(CCC)S(=O)(=O)c1ccc(C(=O)O)cc1` [Probenecid], for which the AC50 turned out to be 4.15 µM.

For `Cc1ccc2nc(N)[nH]c(=O)c2c1Sc1ccncc1` [Nolatrexed dihydrochloride], the AC50 amounted to 4.76 µM.

For the compound `CCCCCCCCCCCCSC#N` [Lauryl thiocyanate], the concentration at half-maximal activity (AC50) worked out at 42.6 µM.

In the case of `COc1ccccc1/C=C/C=O` [trans-2-Methoxycinnamaldehyde], the AC50 was determined as 47.6 µM.

As to `CCN(Cc1cccc(S(=O)(=O)O)c1)c1ccc(C(=C2C=CC(=[N+](CC)Cc3cccc(S(=O)(=O)[O-])c3)C=C2)c2ccccc2)cc1` [FD&C Green No. 1], the concentration at half-maximal activity (AC50) came out at 66.2 µM.
